# Assay results published in PubChem BioAssay (NCI).
# Compounds without any hit were thinned out: in the full panel of roughly 83,000, 20% have a hit.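 Step 1: grow cells in 96-well plates. Step 2: add test compound at a single concentration. Step 3: incubate 48 h. Step 4: record percent growth.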 Unmarked numbers belong to inactive results. The source made the active and inactive calls. Rule for the calls: active = growth percent below 10; inactive = the rest.
# Assays:
# Test in all cases: NCI-60 one-dose screen, 48 h (100 = growth as untreated, 0 = no growth, -100 = all killed)
# Conditions in all cases: 10 µM unless noted
# SR leukemia = tested on: SR leukemia
# RPMI-8226 leukemia = tested on: RPMI-8226 leukemia
# OVCAR-8 ovarian = tested on: OVCAR-8 ovarian
# OVCAR-5 ovarian = tested on: OVCAR-5 ovarian
# OVCAR-4 ovarian = tested on: OVCAR-4 ovarian
# SK-OV-3 ovarian = tested on: SK-OV-3 ovarian
# IGROV1 ovarian = tested on: IGROV1 ovarian
# OVCAR-3 ovarian = tested on: OVCAR-3 ovarian
# HS 578T breast = tested on: HS 578T breast
# NCI/ADR-RES ovarian = tested on: NCI/ADR-RES ovarian
# T-47D breast = tested on: T-47D breast
# BT-549 breast = tested on: BT-549 breast
# MDA-MB-435 melanoma = tested on: MDA-MB-435 melanoma
# SW-620 colon = tested on: SW-620 colon
# MCF7 breast = tested on: MCF7 breast
# HCT-116 colon = tested on: HCT-116 colon
# HCC-2998 colon = tested on: HCC-2998 colon
# KM12 colon = tested on: KM12 colon
SMILES,growth (SR leukemia),growth (RPMI-8226 leukemia),growth (OVCAR-8 ovarian),growth (OVCAR-5 ovarian),growth (OVCAR-4 ovarian),growth (SK-OV-3 ovarian),growth (IGROV1 ovarian),growth (OVCAR-3 ovarian),growth (HS 578T breast),growth (NCI/ADR-RES ovarian),growth (T-47D breast),growth (BT-549 breast),growth (MDA-MB-435 melanoma),growth (SW-620 colon),growth (MCF7 breast),growth (HCT-116 colon),growth (HCC-2998 colon),growth (KM12 colon)
CC1(C)N=C(N)N=C(N)N1c1cccc(CN)c1,105%,99.9%,93.3%,89.2%,93.8%,101%,88.8%,94.9%,95.6%,96.4%,102%,94.6%,104%,98.4%,95.9%,91.3%,100%,
O=C1C2=C(CCN(Cc3ccccc3)C2)N2CCN=C2N1Cc1ccc(F)cc1F,55.5%,19.3%,17.4%,56.4%,-2.31% (active),27.8%,47.5%,26.8%,45.8%,20.1%,33.4%,34.6%,32.3%,40.9%,30.1%,23.3%,34.3%,44.7%
Cc1c(Cl)cccc1NS(=O)(=O)c1ccccc1,113%,123%,112%,92%,73.3%,105%,114%,100%,102%,104%,109%,105%,101%,106%,107%,104%,109%,116%
CCCCCCCCN(CCCCCCCC)C(=N)c1ccnc2ccccc12,-56.6% (active),-47.7% (active),-66.1% (active),-57.2% (active),-67.1% (active),-27.8% (active),-66.5% (active),-93% (active),-32% (active),-72.5% (active),-62.9% (active),66.2%,-82.3% (active),-68.1% (active),-74.6% (active),-92.3% (active),-84.1% (active),
COc1cccc(CCC2CCCN(c3cc(C)nc(N)n3)C2)c1 (configuration not stated),26.7%,18.4%,24.4%,33.9%,52.2%,40.5%,31.3%,11.4%,56.8%,6.21% (active),45.9%,39.1%,0.575% (active),30.4%,17.8%,7.36% (active),39.4%,20.5%
CCCCCCNc1cc(C)nc2ccc(OC)cc12,23.2%,34.4%,65.3%,64.4%,55%,73.8%,55.5%,65.8%,87%,45.1%,52.1%,75.5%,64.6%,68.7%,58.8%,28.5%,48.4%,66.3%
NC(N)=N/N=C(/c1ccccc1)c1ccc(N)cc1,88.8%,150%,108%,103%,132%,99.3%,127%,112%,150%,106%,107%,72.7%,91.2%,111%,97%,115%,103%,112%
Cc1ccccc1NC(=O)CN(C)C,104%,111%,108%,95.8%,118%,101%,96%,113%,113%,101%,95.6%,106%,108%,108%,97.4%,101%,116%,107%
Cn1nnnc1-c1ccc(N)cc1,87.6%,103%,107%,94.1%,100%,95.8%,99.2%,101%,96.8%,98.1%,87.2%,93.4%,99.5%,104%,90.9%,84.6%,100%,99.4%
C[C@@H]1C(=O)N(C[C@@H](Cc2ccccc2)NC(=O)OCc2ccccc2)[C@]1(Cc1ccccc1)C(=O)OCc1ccccc1,16.6%,19.6%,40.2%,69.1%,1.48% (active),54.5%,57.4%,43.3%,55.2%,21%,22.3%,61.3%,48.3%,40.9%,27%,34.4%,72.8%,26%
CCCCCOC(=O)c1cccc(NC(=O)CN(CC)CC)c1,78.3%,96.7%,103%,107%,119%,94.9%,107%,113%,111%,105%,91.9%,72.6%,101%,105%,103%,74.9%,98.9%,104%
CN(C)CCOC(=O)Nc1ccc(Cl)cc1,101%,94.3%,97.5%,109%,117%,96.9%,103%,106%,94.7%,104%,101%,82%,112%,104%,94.4%,86.8%,102%,104%
C/C(Cc1ccc(Cl)cc1)=C(/c1ccc(Cl)cc1)c1ccc(OCCN(C)C)cc1,-41.1% (active),-41.4% (active),69.2%,81.2%,40.3%,110%,56.4%,57.2%,61%,77.5%,47.9%,103%,44.6%,-32.4% (active),11%,16.5%,1.6% (active),27.9%
c1ccc(-c2oc3ccccc3c2-c2ccccc2)cc1,57.3%,107%,102%,105%,96.7%,101%,87.8%,100%,110%,110%,75.7%,106%,99.5%,105%,115%,98.5%,111%,104%
NC(=S)N/N=C/C(=O)O,62.9%,48.1%,81.9%,102%,75.3%,108%,-32.7% (active),26.1%,84.3%,88.7%,40.9%,95%,92.5%,65.7%,11.7%,6.98% (active),104%,99.4%
COc1c(C)cnc(CSc2nc(-c3ccc(C)cc3)cn2-c2ccc(Cl)cc2)c1C,74.8%,89.9%,98.5%,97.5%,90.2%,91%,93.4%,93.5%,105%,95.5%,88.1%,102%,110%,100%,102%,79.8%,106%,105%
CN(C)c1ccc(/C=C/c2c(F)cccc2F)cc1,93.7%,95.8%,99.7%,104%,90.3%,89.3%,59.7%,98%,89.9%,92.6%,58.3%,94.7%,101%,104%,49.7%,91.8%,95.1%,91.7%
COC(=O)CNC(=O)C(=O)c1c(O)c(O)c(C(C)C)c2cc(C)c(-c3c(C)cc4c(C(C)C)c(O)c(O)c(C(=O)C(=O)NCC(=O)OC)c4c3O)c(O)c12,15%,20.4%,13%,30.4%,-5.2% (active),6.72% (active),21.1%,18%,20.2%,20.9%,16%,30.2%,55.1%,16%,18%,11%,33.8%,16.1%
